In the supplement of paper PMC8975748:
Structures can show the parent of a compound that is named as a salt. ± gives the standard deviation of the averaged measurements.

Tests used:
[1] = tested on: Saccharomyces cerevisiae BY4741 SeMeCo community; assay: mean cell size (pixel area) (pixels); higher = larger cells; settings: 10 µM; 24 h; SM minimal medium
Summary of the method: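 Plates of 384 wells were acoustically predosed with drug at a final 10 µM in SM medium, and 70 µl of a Saccharomyces cerevisiae BY4741 preculture diluted from OD600 = 1.0 to OD600 = 0.3 was added for 24 h. The yeast formed a four-plasmid fluorescent community in which each plasmid complements one auxotrophy and carries a fluorescent marker. Fixed cells were imaged by automated confocal microscopy and analysed in Harmony for mean cell pixel area per well. Values are means of 3 replicates. Same SeMeCo high-content imaging drug screen: Selleck FDA-approved drugs at 10 µM, 24 h in SM medium, 384-well plates, 3 replicates.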

[2] = tested on: Saccharomyces cerevisiae BY4741 SeMeCo community; assay: z-score of prototroph abundance vs DMSO median; higher = larger share of this subpopulation than in DMSO controls; settings: 10 µM; 24 h; SM minimal medium; subpopulation (auxotrophy): Prototroph
Summary of the method: (§1)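 Automated confocal microscopy of paraformaldehyde-fixed cells was used to follow a Saccharomyces cerevisiae BY4741 community carrying four plasmids, each restoring one auxotrophy and encoding a distinct fluorescent protein. The community was pre-grown overnight to OD600 1.0, diluted to 0.3, and added at 70 µl to 384-well plates acoustically predosed with library drugs (10 µM final) for 24 h of growth in minimal SM medium. Single-auxotroph fluorescent strains set thresholds and autofluorescence correction, and each subpopulation's abundance was scored as a z-score against the vehicle-well median.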

[3] = tested on: Saccharomyces cerevisiae BY4741 SeMeCo community; assay: z-score of subpopulation abundance vs DMSO median, subpopulation auxotrophic for L; higher = larger share of this subpopulation than in DMSO controls; settings: 10 µM; 24 h; SM minimal medium; subpopulation (auxotrophy): L
Summary of the method: as §1

[4] = tested on: Saccharomyces cerevisiae BY4741 SeMeCo community; assay: z-score of subpopulation abundance vs DMSO median, subpopulation auxotrophic for U; higher = larger share of this subpopulation than in DMSO controls; settings: 10 µM; 24 h; SM minimal medium; subpopulation (auxotrophy): U
Summary of the method: as §1

[5] = tested on: Saccharomyces cerevisiae BY4741 SeMeCo community; assay: z-score of subpopulation abundance vs DMSO median, subpopulation auxotrophic for H; higher = larger share of this subpopulation than in DMSO controls; settings: 10 µM; 24 h; SM minimal medium; subpopulation (auxotrophy): H
Summary of the method: as §1

[6] = tested on: Saccharomyces cerevisiae BY4741 SeMeCo community; assay: z-score of subpopulation abundance vs DMSO median, subpopulation auxotrophic for LU; higher = larger share of this subpopulation than in DMSO controls; settings: 10 µM; 24 h; SM minimal medium; subpopulation (auxotrophy): LU
Summary of the method: as §1

[7] = tested on: Saccharomyces cerevisiae BY4741 SeMeCo community; assay: z-score of subpopulation abundance vs DMSO median, subpopulation auxotrophic for HU; higher = larger share of this subpopulation than in DMSO controls; settings: 10 µM; 24 h; SM minimal medium; subpopulation (auxotrophy): HU
Summary of the method: as §1

[8] = tested on: Saccharomyces cerevisiae BY4741 SeMeCo community; assay: z-score of subpopulation abundance vs DMSO median, subpopulation auxotrophic for UM; higher = larger share of this subpopulation than in DMSO controls; settings: 10 µM; 24 h; SM minimal medium; subpopulation (auxotrophy): UM
Summary of the method: as §1

[9] = tested on: Saccharomyces cerevisiae BY4741 SeMeCo community; assay: z-score of subpopulation abundance vs DMSO median, subpopulation auxotrophic for HL; higher = larger share of this subpopulation than in DMSO controls; settings: 10 µM; 24 h; SM minimal medium; subpopulation (auxotrophy): HL
Summary of the method: as §1

[10] = tested on: Saccharomyces cerevisiae BY4741 SeMeCo community; assay: z-score of subpopulation abundance vs DMSO median, subpopulation auxotrophic for HLU; higher = larger share of this subpopulation than in DMSO controls; settings: 10 µM; 24 h; SM minimal medium; subpopulation (auxotrophy): HLU
Summary of the method: as §1

[11] = tested on: Saccharomyces cerevisiae BY4741 SeMeCo community; assay: z-score of subpopulation abundance vs DMSO median, subpopulation auxotrophic for HLM; higher = larger share of this subpopulation than in DMSO controls; settings: 10 µM; 24 h; SM minimal medium; subpopulation (auxotrophy): HLM
Summary of the method: as §1

[12] = tested on: Saccharomyces cerevisiae BY4741 SeMeCo community; assay: z-score of subpopulation abundance vs DMSO median, subpopulation auxotrophic for HUM; higher = larger share of this subpopulation than in DMSO controls; settings: 10 µM; 24 h; SM minimal medium; subpopulation (auxotrophy): HUM
Summary of the method: as §1

[13] = tested on: Saccharomyces cerevisiae BY4741 SeMeCo community; assay: z-score of subpopulation abundance vs DMSO median, subpopulation auxotrophic for LUM; higher = larger share of this subpopulation than in DMSO controls; settings: 10 µM; 24 h; SM minimal medium; subpopulation (auxotrophy): LUM
Summary of the method: as §1

[14] = tested on: Saccharomyces cerevisiae BY4741 SeMeCo community; assay: z-score of subpopulation abundance vs DMSO median, subpopulation auxotrophic for HLUM; higher = larger share of this subpopulation than in DMSO controls; settings: 10 µM; 24 h; SM minimal medium; subpopulation (auxotrophy): HLUM
Summary of the method: as §1

[15] = tested on: Saccharomyces cerevisiae BY4741 SeMeCo community; assay: z-score of subpopulation abundance vs DMSO median, subpopulation auxotrophic for LM; higher = larger share of this subpopulation than in DMSO controls; settings: 10 µM; 24 h; SM minimal medium; subpopulation (auxotrophy): LM
Summary of the method: as §1

[16] = tested on: Saccharomyces cerevisiae BY4741 SeMeCo community; assay: z-score of subpopulation abundance vs DMSO median, subpopulation auxotrophic for HM; higher = larger share of this subpopulation than in DMSO controls; settings: 10 µM; 24 h; SM minimal medium; subpopulation (auxotrophy): HM
Summary of the method: as §1

| SMILES | mean cell size [1] | z-score of prototroph abundance [2] | z-score of subpopulation abundance [3] | z-score of subpopulation abundance [4] | z-score of subpopulation abundance [5] | z-score of subpopulation abundance [6] | z-score of subpopulation abundance [7] | z-score of subpopulation abundance [8] | z-score of subpopulation abundance [9] | z-score of subpopulation abundance [10] | z-score of subpopulation abundance [11] | z-score of subpopulation abundance [12] | z-score of subpopulation abundance [13] | z-score of subpopulation abundance [14] | z-score of subpopulation abundance [15] | z-score of subpopulation abundance [16] |
| --- | --- | --- | --- | --- | --- | --- | --- | --- | --- | --- | --- | --- | --- | --- | --- | --- |
| NNc1nncc2ccccc12 [Hydralazine HCl] | 11.8 ± 0.14 | 0.63 | -0.91 | 0.89 | -1.09 | -0.18 | 0.18 | 0.37 | -0.59 | -0.68 | 0.17 | -0.64 | -0.97 | -0.64 | – | – |
| CCCCCCCCCC(=O)NC1C(Oc2c3cc4cc2Oc2ccc(cc2Cl)C(OC2OC(CO)C(O)C(O)C2NC(C)=O)C2NC(=O)C(NC(=O)C4NC(=O)C4NC(=O)C(Cc5ccc(c(Cl)c5)O3)NC(=O)C(N)c3ccc(O)c(c3)Oc3cc(O)cc4c3)c3ccc(O)c(c3)-c3c(OC4OC(CO)C(O)C(O)C4O)cc(O)cc3C(C(=O)O)NC2=O)OC(CO)C(O)C1O (configuration not stated) [Teicoplanin] | – | -0.99 | -0.21 | -0.01 | 0.94 | 0.07 | 0.39 | 0.78 | 1.01 | -0.15 | -0.07 | 1.19 | 0.85 | -0.79 | 0.75 | 1.4 |
| Cc1cccc(Nc2ccccc2C(=O)O)c1C [Mefenamic Acid] | 12.4 ± 0.21 | – | 0.31 | -0.58 | -0.41 | -0.62 | 0.29 | -0.74 | 0.24 | -0.38 | -0.42 | -0.64 | – | -0.2 | 0.12 | -0.11 |
| CCN(CC)CCOc1ccc(C(=C(Cl)c2ccccc2)c2ccccc2)cc1 [Clomifene citrate] | 12.1 ± 0.14 | -1.75 | 0.3 | 0.29 | 0.53 | 1.04 | 1.86 | 0.9 | 1.64 | 2.19 | 1.37 | 1.42 | 1.75 | 0.41 | – | 1.75 |
| CN[C@@H]1[C@H](O[C@H]2[C@H](O[C@H]3[C@H](O)[C@@H](O)[C@H](N=C(N)N)[C@@H](O)[C@@H]3N=C(N)N)O[C@@H](C)[C@]2(O)C=O)O[C@@H](CO)[C@H](O)[C@H]1O [Streptomycin sulfate] | 11.99 ± 0.031 | 0.05 | -1.14 | 1.16 | 0.36 | -0.25 | 0.65 | 0.8 | -0.36 | -0.4 | -0.57 | 0.39 | -0.33 | -0.41 | -0.12 | – |
| CC[C@H]1OC(=O)[C@H](C)[C@@H](O[C@H]2C[C@@](C)(OC)[C@@H](O)[C@H](C)O2)[C@H](C)[C@@H](O[C@@H]2O[C@H](C)C[C@H](N(C)C)[C@H]2O)[C@](C)(O)C[C@@H](C)CN(C)[C@H](C)[C@@H](O)[C@]1(C)O [Azithromycin] | 12.5 ± 0.14 | -0.03 | 0.82 | -0.41 | -0.15 | 0.14 | 0.02 | -0.55 | -0.27 | -0.06 | – | 0.11 | – | – | 0.27 | – |
| COc1cnc(NS(=O)(=O)c2ccc(N)cc2)nc1 [Sulfameter] | – | 0 | -0.37 | 0.75 | -0.43 | 1.19 | -0.1 | – | -0.38 | -0.26 | 0.42 | 0.14 | 0.64 | – | -0.51 | – |
